In PubChem BioAssay (NCI):
This is part of a sample that, as a whole, favours compounds with a hit. Of some 83,000 tested, about 20% had one in any assay.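 The test compound was applied at a single concentration to cells in 96-well plates for 48 hours, and percent growth was recorded.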 Unmarked numbers belong to inactive results. Activity calls are given as the source filed them. How the source made its calls: active means growth percent below 10; inactive means the rest.

Assays:
Assay in all cases: NCI-60 one-dose screen, 48 h (100 = growth as untreated, 0 = no growth, -100 = all killed)
Settings in all cases: 10 µM unless noted
DU-145 prostate = tested on: DU-145 prostate
K-562 leukemia = tested on: K-562 leukemia
MALME-3M melanoma = tested on: MALME-3M melanoma
MDA-MB-231 breast = tested on: MDA-MB-231 breast
RXF 393 renal = tested on: RXF 393 renal
SF-268 CNS = tested on: SF-268 CNS
SF-295 CNS = tested on: SF-295 CNS
SF-539 CNS = tested on: SF-539 CNS
UACC-257 melanoma = tested on: UACC-257 melanoma
M14 melanoma = tested on: M14 melanoma
HCT-15 colon = tested on: HCT-15 colon
HT29 colon = tested on: HT29 colon
SNB-75 CNS = tested on: SNB-75 CNS
SNB-19 CNS = tested on: SNB-19 CNS
U251 CNS = tested on: U251 CNS
PC-3 prostate = tested on: PC-3 prostate
SK-MEL-5 melanoma = tested on: SK-MEL-5 melanoma
UACC-62 melanoma = tested on: UACC-62 melanoma
LOX IMVI melanoma = tested on: LOX IMVI melanoma
SK-MEL-28 melanoma = tested on: SK-MEL-28 melanoma

| SMILES | growth (DU-145 prostate) | growth (K-562 leukemia) | growth (MALME-3M melanoma) | growth (MDA-MB-231 breast) | growth (RXF 393 renal) | growth (SF-268 CNS) | growth (SF-295 CNS) | growth (SF-539 CNS) | growth (UACC-257 melanoma) | growth (M14 melanoma) | growth (HCT-15 colon) | growth (HT29 colon) | growth (SNB-75 CNS) | growth (SNB-19 CNS) | growth (U251 CNS) | growth (PC-3 prostate) | growth (SK-MEL-5 melanoma) | growth (UACC-62 melanoma) | growth (LOX IMVI melanoma) | growth (SK-MEL-28 melanoma) |
| --- | --- | --- | --- | --- | --- | --- | --- | --- | --- | --- | --- | --- | --- | --- | --- | --- | --- | --- | --- | --- |
| COc1ccc(-c2cc(-c3ccccc3)nc(SCCCCCC(=O)NO)n2)cc1 | 61.2% | 26.4% | 21.5% | 59.2% | 39.2% | 98.9% | 60.4% | 68.1% | 36.5% | 52% | 78.1% | 23% | 44.1% | 70.5% | 56.4% | 70.7% | 33.2% | 26.2% | 59.2% | 49.3% |
| COc1cc(C)cc2oc3oc(=O)c(C(=O)c4cc5cc(Br)ccc5o4)cc3c(=O)c12 | 113% | 103% | 98.8% | 105% | 116% | 95% | 103% | 96.8% | 105% | 100% | 103% | 110% | 86.6% | 100% | 102% | 102% | 102% | 99.9% | 97.4% | 106% |
| CCOC(=O)c1nc2c3ccccc3ccn2c1C(=O)OC | 104% | 113% | 100% | 99.9% | 93.8% | 101% | 106% | 100% | 102% | 107% | 97% | 90.1% | 78.9% | 91.4% | 96.2% | 105% | 96.6% | 89.4% | 109% | 96.5% |
| N#Cc1c(Cl)nc(SCC2CO2)nc1-c1ccccc1 (stereo not given) | 123% | 128% | 85.1% | 118% | 101% | 116% | 117% | 105% | 39.9% | 98.5% | 110% | 111% | 95.6% | 106% | 104% | 110% | 107% | 107% | 98.4% | 114% |
| CC(C)c1ccc(C(=O)Nc2sc3c(c2C#N)CCC(=O)C3)cc1 | 43.9% | 1.57% (active) | -41.2% (active) | -39.6% (active) | -38.5% (active) | 26.9% | -7.58% (active) | -48.4% (active) | -2.97% (active) | -6.52% (active) | -24.5% (active) | 8.34% (active) | -42.1% (active) | 11.4% | 15% | 1.47% (active) | -62.9% (active) | -27.8% (active) | 16.7% | 22.3% |
| CC1(C)C(=NO)C(C)(C)C1=NO | 114% | 98.8% | 116% | 123% | 112% | 103% | 108% | 117% | 95.4% | 99.5% | 102% | 105% | 96.5% | 107% | 113% | 90.7% | 103% | 109% | 108% | 113% |
| O=C(Nc1cccc(F)c1)c1cc(=O)[nH]c2cc(Br)ccc12 | 74.2% | 21.3% | 52.8% | 72.2% | 56.1% | 60.8% | 38.9% | 47.6% | 57% | 29.5% | 28.6% | 9.92% (active) | 43.7% | 54.7% | 36% | 43.8% | 32% | 34.4% | 43.1% | 62.3% |
| CCOC(=O)c1cc(C#N)n2ncc3ccccc3c12 | 109% | 95.1% | 102% | 98.6% | 102% | 101% | 103% | 89% | -53.6% (active) | 93.2% | 94.3% | 98% | 72.7% | 91.8% | 93.2% | 92.8% | 98% | 91.7% | 95.6% | 101% |
| C#C[C@]1(O)CC[C@H]2[C@@H]3CC=C4c5nc(Nc6ncccn6)sc5CC[C@]4(C)[C@H]3CC[C@@]21C | 61.1% | 33.8% | 47.6% | 34.2% | -59.1% (active) | 29.5% | -66.2% (active) | -50.1% (active) | -16% (active) | 43.8% | 33.1% | 55.4% | -7.12% (active) | 64.8% | 21.9% | 32.1% | 68.1% | 1.81% (active) | 26.9% | -41.4% (active) |
| CC(=O)Nc1ccc(C=Nc2ccc3ccccc3c2)cc1 | 112% | 105% | 111% | 109% | 108% | 105% | 119% | 107% | 103% | 97% | 105% | 105% | 77.7% | 92.9% | 113% | 96.5% | 99.6% | 97.2% | 114% | 108% |
| CC1(C)CC[C@]2(C(N)=O)CC[C@]3(C)C(=CC[C@@H]4[C@@]5(C)C/C(=C/c6cccnc6)C(=O)C(C)(C)[C@@H]5CC[C@]43C)[C@@H]2C1 | -18% [100 µM] (active) | 4.29% [100 µM] (active) | -75.9% [100 µM] (active) | -45.2% [100 µM] (active) | -63% [100 µM] (active) | -5.09% [100 µM] (active) | -53.9% [100 µM] (active) | -61.5% [100 µM] (active) | -54.7% [100 µM] (active) | -11.2% [100 µM] (active) | -65.6% [100 µM] (active) | -35.6% [100 µM] (active) | -17.6% [100 µM] (active) | -90.1% [100 µM] (active) | -83.2% [100 µM] (active) | -19.6% [100 µM] (active) | -100% [100 µM] (active) | -70.5% [100 µM] (active) | -74.1% [100 µM] (active) | -59.7% [100 µM] (active) |
| CCN(CC)CCCC(C)Nc1c2ccc(C)cc2nc2ccc(OC)cc12 (stereo not given) | 4.05% (active) | 4.22% (active) | 53.3% | 41.9% | 23.7% | 39.4% | 8.67% (active) | 10.2% | -76% (active) | -10.2% (active) | 18.2% | -26.1% (active) | 41% | 43.7% | 31.2% | 30.9% | 82.1% | 74.4% | -70.8% (active) | 62.1% |
| O=C1COCCN1c1ccc(NCc2cn(Cc3cccc4ccccc34)c3ccccc23)cc1 | 98.7% | 84.6% | 90.1% | 101% | 43.1% | 85.3% | 89.6% | 95.6% | 78.4% | 89% | 74% | 97.7% | 79.6% | 97.9% | 74.5% | 79.4% | 82.1% | 41.7% | 91% | 92.6% |
| COc1cc2c(c(OC)c1OC)-c1cc(I)c(O)cc1[C@@H](NC(C)=O)CC2 | 16.9% | 25.6% | 80.2% | 7.04% (active) | 37.7% | 8.91% (active) | 22.4% | -27.8% (active) | 61.9% | 14.4% | 4.21% (active) | 10.8% | 28% | 14.1% | 7.36% (active) | 28.8% | -15.2% (active) | 17.8% | 24.4% | 76.7% |
| Cn1cc(-c2nnc(-c3ccccc3)s2)c2cc(Br)cnc21 | 92.6% | 70.7% | 69.9% | 39.3% | 102% | 91.7% | 95.5% | 78.9% | 100% | 101% | 77.6% | 95% | 29.9% | 87.9% | 92% | 84.9% | 74.1% | 69.5% | 83.3% | 97.6% |
| O=C1Cc2c(sc3c(F)cccc23)C(c2ccccc2[N+](=O)[O-])N1 (stereo not given) | 107% | 97.1% | 94.5% | 84.9% | 125% | 93.8% | 101% | 89.4% | 120% | 101% | 110% | 112% | 90% | 100% | 85.2% | 100% | 97.3% | 87.2% | 97.7% | 120% |
| CC(C)[N+](C)(C)CC(O)COc1cccc2ccccc12 (stereo not given) | 106% | 106% | 103% | 103% | 115% | 94% | 104% | 96% | 90.4% | 107% | 97.1% | 111% | 109% | 103% | 101% | 92.2% | 107% | 101% | 93.2% | 113% |
| COc1cc(OC)c(/C=C/C(=O)c2c(N)cc(OC)cc2OC)c(OC)c1 | 12.6% | 13.9% | 63.6% | 41.2% | -46.1% (active) | 42.6% | 4.26% (active) | -6.02% (active) | 49.4% | 18.2% | 21.2% | 3.5% (active) | 23.5% | 27.9% | 11.9% | 11.8% | 17% | 9.68% (active) | 23.2% | 61% |
| C[n+]1c(-c2ccccc2)c2cc(N)ccc2c2ccccc21 | 43.8% | 33.4% | -19.5% (active) | 70.8% | 58.9% | -6.88% (active) | 75.6% | 28.5% | 8.1% (active) | 74.3% | 101% | 31.5% | -0.792% (active) | -2.68% (active) | 11.6% | 58.4% | 0.275% (active) | 0.188% (active) | 40.2% | 10.4% |
| CC(C)=CC/C=C(/C)[C@H]1CC[C@]2(C)[C@@H]1CC[C@@H]1[C@@]3(C)CCC(=O)NC(C)(C)[C@@H]3CC[C@]12C | 12.2% [100 µM] | 6.71% [100 µM] (active) | -85.2% [100 µM] (active) | -35.9% [100 µM] (active) | -72.3% [100 µM] (active) | 10.9% [100 µM] | -22.5% [100 µM] (active) | -92.2% [100 µM] (active) | 14.8% [100 µM] | 15.7% [100 µM] | 11.7% [100 µM] | -0.044% [100 µM] (active) | 19.7% [100 µM] | 24.9% [100 µM] | -67% [100 µM] (active) | 16.5% [100 µM] | -93.5% [100 µM] (active) | -24.4% [100 µM] (active) | -90.1% [100 µM] (active) | -77.3% [100 µM] (active) |
| N#C/C(C(=O)c1ccccc1)=C1/C(=O)Nc2ccc(Br)cc21 | 108% | 91.3% | 96.7% | 95.5% | 111% | 103% | 100% | 94.7% | 97.9% | 107% | 107% | 113% | 70.5% | 98.6% | 106% | 96.4% | 95.5% | 92.5% | 103% | 105% |
